According to article PMC7862700, “An all-to-all approach to the identification of sequence-specific readers for epigenetic DNA modifications on cytosine”:

Key:
Assay in all cases: DAPPL (digital affinity profiling via proximity ligation, sequencing); 10 mM Tris-HCl pH 7.5, 50 mM NaCl, 1 mM DTT, 4% glycerol, room temperature, 30 min; GST-TFs on glutathione beads, 16-mer random dsDNA library, 0.1% formaldehyde crosslink after washing; high values mean tight binding
Conditions in all cases: protein: recombinant; tags: N-terminal GST; dsDNA, one strand shown
[1] = target: T1, ELK1 (Homo sapiens, UniProt P19419 1-428)
T1 sequence: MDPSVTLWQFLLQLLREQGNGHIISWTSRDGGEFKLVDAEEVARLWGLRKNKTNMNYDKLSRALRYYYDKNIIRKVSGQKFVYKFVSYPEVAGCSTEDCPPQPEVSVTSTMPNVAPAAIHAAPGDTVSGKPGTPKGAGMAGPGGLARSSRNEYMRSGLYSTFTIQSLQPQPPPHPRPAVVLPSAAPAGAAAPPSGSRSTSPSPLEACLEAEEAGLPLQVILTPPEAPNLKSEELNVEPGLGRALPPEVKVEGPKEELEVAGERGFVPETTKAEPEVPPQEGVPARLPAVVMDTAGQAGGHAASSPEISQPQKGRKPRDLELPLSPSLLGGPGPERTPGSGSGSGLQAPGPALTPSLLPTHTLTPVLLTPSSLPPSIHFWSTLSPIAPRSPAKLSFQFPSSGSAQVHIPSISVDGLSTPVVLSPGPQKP
How it was run: (§1)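 Binding signal is each hexamer's read frequency for a factor divided by its frequency in the tag-only sample. The factors were GST-fused human transcription factors from yeast, captured on glutathione beads, DNA-barcoded and pooled with that sample. Pools were incubated with 200 nmole of a random double-stranded 16-mer DNA library in Tris/NaCl/DTT/glycerol buffer at room temperature for 30 min, then washed, crosslinked with 0.1% formaldehyde, proximity-ligated with BsaI/T4 ligase (1 h, 37 °C), PCR-amplified and sequenced on an Illumina NextSeq500.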

[2] = target: T2, GABPA (Homo sapiens, UniProt Q06546 1-454)
T2 sequence: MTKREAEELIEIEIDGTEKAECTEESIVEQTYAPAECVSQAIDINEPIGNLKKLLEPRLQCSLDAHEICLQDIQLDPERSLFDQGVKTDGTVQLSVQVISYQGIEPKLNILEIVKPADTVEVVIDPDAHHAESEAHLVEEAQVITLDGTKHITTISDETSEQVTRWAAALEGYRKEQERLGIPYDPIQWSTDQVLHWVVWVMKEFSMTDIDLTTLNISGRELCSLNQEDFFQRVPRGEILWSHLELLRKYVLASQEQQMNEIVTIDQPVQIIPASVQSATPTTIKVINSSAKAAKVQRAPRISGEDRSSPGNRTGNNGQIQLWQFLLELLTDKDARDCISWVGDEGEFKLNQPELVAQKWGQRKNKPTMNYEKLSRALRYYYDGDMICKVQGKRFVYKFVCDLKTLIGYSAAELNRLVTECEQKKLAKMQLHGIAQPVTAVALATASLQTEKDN
How it was run: as §1

[3] = target: T3, ERG (Homo sapiens, UniProt P11308 1-479)
T3 sequence: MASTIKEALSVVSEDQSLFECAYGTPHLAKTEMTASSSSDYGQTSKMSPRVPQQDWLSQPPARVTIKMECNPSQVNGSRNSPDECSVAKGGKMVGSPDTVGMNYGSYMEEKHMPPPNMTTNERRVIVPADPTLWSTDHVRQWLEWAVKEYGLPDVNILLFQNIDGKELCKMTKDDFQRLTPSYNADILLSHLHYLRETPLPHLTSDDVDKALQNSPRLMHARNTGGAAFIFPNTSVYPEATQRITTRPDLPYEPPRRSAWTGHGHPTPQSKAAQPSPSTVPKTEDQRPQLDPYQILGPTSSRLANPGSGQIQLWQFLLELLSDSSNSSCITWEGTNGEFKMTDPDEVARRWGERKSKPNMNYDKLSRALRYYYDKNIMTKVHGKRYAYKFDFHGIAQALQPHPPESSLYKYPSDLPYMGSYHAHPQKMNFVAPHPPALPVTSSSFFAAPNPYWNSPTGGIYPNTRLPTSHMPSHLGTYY
How it was run: as §1

[4] = target: ELF1 (Homo sapiens, UniProt P32519 1-619)
Chain of ELF1 (P32519 whole entry): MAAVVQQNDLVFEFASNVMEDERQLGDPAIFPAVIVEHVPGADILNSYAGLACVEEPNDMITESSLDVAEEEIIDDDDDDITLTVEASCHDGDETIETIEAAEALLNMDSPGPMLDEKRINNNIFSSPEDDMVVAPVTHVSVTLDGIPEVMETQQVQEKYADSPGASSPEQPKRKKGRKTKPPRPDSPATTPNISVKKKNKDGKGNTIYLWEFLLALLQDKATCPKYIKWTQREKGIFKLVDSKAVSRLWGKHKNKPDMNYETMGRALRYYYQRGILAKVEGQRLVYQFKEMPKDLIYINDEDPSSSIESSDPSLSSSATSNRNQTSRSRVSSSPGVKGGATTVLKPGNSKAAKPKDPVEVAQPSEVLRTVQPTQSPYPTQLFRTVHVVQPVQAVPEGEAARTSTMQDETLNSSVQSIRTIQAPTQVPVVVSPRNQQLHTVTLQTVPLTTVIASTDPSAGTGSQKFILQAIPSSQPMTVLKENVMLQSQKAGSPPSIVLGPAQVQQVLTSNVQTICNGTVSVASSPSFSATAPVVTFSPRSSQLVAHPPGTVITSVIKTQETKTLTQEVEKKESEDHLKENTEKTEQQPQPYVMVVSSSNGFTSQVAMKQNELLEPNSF
How it was run: as §1

[5] = target: SPIB (Homo sapiens, UniProt Q01892 1-262)
Chain of SPIB (Q01892 whole entry): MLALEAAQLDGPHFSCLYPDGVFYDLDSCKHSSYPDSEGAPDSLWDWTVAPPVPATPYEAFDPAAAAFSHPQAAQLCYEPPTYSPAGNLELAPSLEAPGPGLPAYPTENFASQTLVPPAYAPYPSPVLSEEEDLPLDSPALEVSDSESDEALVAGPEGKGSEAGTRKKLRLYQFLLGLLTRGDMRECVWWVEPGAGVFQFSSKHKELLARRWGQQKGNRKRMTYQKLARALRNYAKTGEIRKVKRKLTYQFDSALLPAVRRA
How it was run: as §1

[6] = target: ETV5 (Homo sapiens, UniProt P41161 1-510)
Chain of ETV5 (P41161 whole entry): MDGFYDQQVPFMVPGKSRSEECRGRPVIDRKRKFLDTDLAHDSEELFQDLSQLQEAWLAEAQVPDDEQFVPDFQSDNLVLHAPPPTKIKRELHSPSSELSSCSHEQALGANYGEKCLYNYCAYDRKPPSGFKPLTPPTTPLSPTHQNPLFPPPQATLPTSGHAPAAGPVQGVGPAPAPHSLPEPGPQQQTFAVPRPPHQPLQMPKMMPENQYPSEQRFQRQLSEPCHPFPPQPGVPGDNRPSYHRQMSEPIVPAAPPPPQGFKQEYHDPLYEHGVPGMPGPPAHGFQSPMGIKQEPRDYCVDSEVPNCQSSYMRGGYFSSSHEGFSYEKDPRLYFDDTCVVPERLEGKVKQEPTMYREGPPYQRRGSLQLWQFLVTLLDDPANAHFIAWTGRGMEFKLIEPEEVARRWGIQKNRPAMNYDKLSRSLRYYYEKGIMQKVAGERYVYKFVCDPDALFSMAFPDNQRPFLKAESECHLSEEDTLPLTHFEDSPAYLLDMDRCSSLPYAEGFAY
How it was run: as §1

[7] = target: ELF4 (Homo sapiens, UniProt Q99607 1-663)
Chain of ELF4 (Q99607 whole entry): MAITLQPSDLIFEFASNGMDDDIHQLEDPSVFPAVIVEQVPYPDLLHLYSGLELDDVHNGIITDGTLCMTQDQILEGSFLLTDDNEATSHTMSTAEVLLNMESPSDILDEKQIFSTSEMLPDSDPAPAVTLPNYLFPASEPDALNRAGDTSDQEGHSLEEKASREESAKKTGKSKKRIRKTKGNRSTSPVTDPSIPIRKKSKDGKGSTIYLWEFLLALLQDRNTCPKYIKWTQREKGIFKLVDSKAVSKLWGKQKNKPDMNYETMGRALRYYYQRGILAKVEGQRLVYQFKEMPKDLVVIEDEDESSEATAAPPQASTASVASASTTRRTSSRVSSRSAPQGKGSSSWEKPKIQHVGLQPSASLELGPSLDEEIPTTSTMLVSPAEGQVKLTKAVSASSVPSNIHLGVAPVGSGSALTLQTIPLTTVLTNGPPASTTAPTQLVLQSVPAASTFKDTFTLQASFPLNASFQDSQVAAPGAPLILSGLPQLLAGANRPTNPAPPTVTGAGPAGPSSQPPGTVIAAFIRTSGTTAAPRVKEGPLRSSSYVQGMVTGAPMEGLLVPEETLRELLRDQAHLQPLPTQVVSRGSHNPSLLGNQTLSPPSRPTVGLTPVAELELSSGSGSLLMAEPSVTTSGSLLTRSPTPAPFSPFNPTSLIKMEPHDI
How it was run: as §1

[8] = target: T4, ELK4 (Homo sapiens, UniProt P28324-2 1-405)
T4 sequence: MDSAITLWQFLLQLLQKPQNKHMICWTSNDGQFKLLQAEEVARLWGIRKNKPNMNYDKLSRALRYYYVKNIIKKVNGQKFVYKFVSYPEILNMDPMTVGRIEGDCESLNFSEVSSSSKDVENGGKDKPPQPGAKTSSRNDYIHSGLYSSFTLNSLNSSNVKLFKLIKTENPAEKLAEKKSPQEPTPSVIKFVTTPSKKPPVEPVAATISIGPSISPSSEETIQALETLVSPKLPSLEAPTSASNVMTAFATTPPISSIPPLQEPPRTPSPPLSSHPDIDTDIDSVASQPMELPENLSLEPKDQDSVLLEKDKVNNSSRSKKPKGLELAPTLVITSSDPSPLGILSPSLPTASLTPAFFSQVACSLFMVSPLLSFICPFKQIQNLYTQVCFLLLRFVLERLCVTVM
How it was run: as §1

[9] = target: T5, ELF3 (Homo sapiens, UniProt P78545 1-371)
T5 sequence: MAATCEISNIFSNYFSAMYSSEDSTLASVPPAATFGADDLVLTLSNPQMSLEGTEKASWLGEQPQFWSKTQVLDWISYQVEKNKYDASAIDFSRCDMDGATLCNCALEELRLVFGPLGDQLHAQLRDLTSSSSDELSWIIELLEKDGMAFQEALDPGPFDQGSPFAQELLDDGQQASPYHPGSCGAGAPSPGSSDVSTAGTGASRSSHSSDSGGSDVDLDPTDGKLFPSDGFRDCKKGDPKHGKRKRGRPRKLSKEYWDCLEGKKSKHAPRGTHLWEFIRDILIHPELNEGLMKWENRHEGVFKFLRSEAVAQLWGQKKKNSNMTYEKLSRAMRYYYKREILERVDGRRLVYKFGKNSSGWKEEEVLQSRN
How it was run: as §1

[10] = target: ETV1 (Homo sapiens, UniProt P50549 1-477)
Chain of ETV1 (P50549 whole entry): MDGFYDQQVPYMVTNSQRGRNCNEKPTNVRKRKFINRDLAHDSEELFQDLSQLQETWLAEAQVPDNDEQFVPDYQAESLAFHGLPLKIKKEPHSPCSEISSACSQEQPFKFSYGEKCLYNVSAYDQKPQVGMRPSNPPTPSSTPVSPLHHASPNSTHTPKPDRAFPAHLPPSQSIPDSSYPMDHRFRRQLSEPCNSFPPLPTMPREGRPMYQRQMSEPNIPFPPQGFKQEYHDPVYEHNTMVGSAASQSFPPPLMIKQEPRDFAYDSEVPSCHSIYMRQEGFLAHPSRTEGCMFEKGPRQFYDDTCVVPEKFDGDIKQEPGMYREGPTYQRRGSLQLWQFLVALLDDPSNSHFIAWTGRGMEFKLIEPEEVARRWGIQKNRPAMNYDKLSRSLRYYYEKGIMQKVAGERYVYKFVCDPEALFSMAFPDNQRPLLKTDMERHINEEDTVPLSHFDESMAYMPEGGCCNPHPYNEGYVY
How it was run: as §1

[11] = target: T6, ERF (Homo sapiens, UniProt P50548 1-548)
T6 sequence: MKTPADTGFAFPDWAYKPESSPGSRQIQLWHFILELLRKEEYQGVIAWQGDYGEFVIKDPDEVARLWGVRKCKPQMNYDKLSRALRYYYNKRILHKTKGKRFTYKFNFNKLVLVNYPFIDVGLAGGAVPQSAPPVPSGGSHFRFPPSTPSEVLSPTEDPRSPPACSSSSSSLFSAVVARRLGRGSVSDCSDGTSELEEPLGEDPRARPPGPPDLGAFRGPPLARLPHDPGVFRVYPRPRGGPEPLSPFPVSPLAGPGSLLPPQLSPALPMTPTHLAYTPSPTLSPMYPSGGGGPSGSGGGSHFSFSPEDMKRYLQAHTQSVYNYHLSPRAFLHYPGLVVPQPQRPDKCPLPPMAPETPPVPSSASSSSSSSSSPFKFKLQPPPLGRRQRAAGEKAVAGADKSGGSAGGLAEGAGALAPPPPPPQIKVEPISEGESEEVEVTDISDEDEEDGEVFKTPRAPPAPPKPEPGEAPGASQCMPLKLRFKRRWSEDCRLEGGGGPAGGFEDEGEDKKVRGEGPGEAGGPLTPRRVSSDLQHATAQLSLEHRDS
How it was run: as §1

[12] = target: T7, ETV3L (Homo sapiens, UniProt Q6ZN32 1-361)
T7 sequence: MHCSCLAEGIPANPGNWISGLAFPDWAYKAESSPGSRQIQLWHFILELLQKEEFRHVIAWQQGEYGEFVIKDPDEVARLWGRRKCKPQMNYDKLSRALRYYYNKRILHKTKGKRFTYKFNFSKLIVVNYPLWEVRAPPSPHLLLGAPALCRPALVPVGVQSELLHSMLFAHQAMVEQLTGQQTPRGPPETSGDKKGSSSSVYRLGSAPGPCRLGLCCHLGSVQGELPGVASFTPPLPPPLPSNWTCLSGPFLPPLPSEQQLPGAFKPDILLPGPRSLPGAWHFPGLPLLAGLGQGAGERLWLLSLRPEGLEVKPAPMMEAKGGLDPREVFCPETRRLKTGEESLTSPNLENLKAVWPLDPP
How it was run: as §1

[13] = target: T8, ETV7 (Homo sapiens, UniProt Q9Y603 1-341)
T8 sequence: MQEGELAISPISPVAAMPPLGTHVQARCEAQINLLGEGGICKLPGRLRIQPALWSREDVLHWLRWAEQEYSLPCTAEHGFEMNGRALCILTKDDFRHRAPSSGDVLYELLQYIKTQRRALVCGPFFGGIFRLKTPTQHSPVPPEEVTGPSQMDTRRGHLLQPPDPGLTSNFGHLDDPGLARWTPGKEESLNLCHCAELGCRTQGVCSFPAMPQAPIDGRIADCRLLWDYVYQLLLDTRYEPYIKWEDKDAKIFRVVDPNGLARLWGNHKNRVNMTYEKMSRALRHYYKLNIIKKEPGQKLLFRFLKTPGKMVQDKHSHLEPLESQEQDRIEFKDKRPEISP
How it was run: as §1

[14] = target: ETV6 (Homo sapiens, UniProt P41212 1-452)
Chain of ETV6 (P41212 whole entry): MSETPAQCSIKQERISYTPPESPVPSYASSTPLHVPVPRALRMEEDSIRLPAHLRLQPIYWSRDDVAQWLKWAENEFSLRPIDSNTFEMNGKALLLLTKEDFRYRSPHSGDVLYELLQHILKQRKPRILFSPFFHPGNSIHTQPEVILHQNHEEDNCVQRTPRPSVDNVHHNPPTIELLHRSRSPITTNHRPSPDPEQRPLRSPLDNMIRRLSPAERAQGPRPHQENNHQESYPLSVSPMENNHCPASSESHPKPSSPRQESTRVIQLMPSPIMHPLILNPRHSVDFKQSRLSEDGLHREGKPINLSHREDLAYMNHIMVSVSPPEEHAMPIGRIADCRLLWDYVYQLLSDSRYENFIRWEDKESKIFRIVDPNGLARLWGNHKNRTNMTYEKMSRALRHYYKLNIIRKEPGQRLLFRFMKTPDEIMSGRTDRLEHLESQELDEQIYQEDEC
How it was run: as §1

[15] = target: T9, EHF (Homo sapiens, UniProt Q9NZC4 1-300)
T9 sequence: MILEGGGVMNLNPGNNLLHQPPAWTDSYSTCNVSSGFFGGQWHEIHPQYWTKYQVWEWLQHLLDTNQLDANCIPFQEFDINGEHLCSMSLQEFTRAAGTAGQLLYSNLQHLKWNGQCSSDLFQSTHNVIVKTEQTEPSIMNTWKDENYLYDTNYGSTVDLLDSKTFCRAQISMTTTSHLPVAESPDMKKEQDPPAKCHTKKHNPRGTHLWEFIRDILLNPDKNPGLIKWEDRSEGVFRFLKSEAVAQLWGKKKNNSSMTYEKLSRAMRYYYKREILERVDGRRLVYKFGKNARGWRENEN
How it was run: as §1

[16] = target: T10, ETV2 (Homo sapiens, UniProt O00321 1-342)
T10 sequence: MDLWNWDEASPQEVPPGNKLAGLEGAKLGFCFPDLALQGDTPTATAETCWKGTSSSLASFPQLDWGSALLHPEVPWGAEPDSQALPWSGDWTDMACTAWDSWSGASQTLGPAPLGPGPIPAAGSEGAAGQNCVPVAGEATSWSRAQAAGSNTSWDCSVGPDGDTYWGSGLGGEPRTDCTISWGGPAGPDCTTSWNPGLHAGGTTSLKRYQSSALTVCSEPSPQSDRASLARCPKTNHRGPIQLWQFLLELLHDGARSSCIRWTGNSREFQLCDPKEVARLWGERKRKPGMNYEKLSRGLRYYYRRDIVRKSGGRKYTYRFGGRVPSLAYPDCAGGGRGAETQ
How it was run: as §1

[17] = target: T11, ETS2 (Homo sapiens, UniProt P15036 1-469)
T11 sequence: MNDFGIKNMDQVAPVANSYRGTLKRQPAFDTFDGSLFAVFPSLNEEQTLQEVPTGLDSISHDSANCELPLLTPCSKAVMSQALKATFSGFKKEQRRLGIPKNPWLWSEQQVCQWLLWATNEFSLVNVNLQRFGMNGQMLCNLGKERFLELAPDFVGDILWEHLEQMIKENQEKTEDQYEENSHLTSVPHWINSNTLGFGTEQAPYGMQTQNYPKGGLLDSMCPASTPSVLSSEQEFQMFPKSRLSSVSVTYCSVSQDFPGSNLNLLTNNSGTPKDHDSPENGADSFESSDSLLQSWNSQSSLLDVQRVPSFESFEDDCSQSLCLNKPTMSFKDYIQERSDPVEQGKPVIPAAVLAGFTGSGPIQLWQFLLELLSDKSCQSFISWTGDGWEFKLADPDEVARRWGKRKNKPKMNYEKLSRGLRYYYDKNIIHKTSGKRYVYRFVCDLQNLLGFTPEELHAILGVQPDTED
How it was run: as §1

[18] = target: T12, SPDEF (Homo sapiens, UniProt O95238 1-335)
T12 sequence: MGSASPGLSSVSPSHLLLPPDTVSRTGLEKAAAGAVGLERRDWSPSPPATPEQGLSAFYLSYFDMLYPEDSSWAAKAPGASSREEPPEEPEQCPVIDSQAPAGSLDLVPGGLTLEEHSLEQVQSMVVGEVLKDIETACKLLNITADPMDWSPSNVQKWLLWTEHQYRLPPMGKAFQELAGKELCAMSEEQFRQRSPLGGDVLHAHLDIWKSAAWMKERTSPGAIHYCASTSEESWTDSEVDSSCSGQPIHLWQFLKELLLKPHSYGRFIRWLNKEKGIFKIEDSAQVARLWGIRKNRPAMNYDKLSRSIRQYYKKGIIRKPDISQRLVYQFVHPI
How it was run: as §1

Sequence	binding signal [1]	binding signal [2]	binding signal [3]	binding signal [4]	binding signal [5]	binding signal [6]	binding signal [7]	binding signal [8]	binding signal [9]	binding signal [10]	binding signal [11]	binding signal [12]	binding signal [13]	binding signal [14]	binding signal [15]	binding signal [16]	binding signal [17]	binding signal [18]
GGGGCT	1.09 fold enrichment (6-mer frequency, TF over GST control)	1.11 fold enrichment (6-mer frequency, TF over GST control)	1.01 fold enrichment (6-mer frequency, TF over GST control)	1.04 fold enrichment (6-mer frequency, TF over GST control)	1.03 fold enrichment (6-mer frequency, TF over GST control)	1.04 fold enrichment (6-mer frequency, TF over GST control)	1.1 fold enrichment (6-mer frequency, TF over GST control)	1.14 fold enrichment (6-mer frequency, TF over GST control)	1.01 fold enrichment (6-mer frequency, TF over GST control)	1.11 fold enrichment (6-mer frequency, TF over GST control)	1.06 fold enrichment (6-mer frequency, TF over GST control)	1.22 fold enrichment (6-mer frequency, TF over GST control)	1.06 fold enrichment (6-mer frequency, TF over GST control)	1.04 fold enrichment (6-mer frequency, TF over GST control)	–	–	–	–
GTCTAT	1.04 fold enrichment (6-mer frequency, TF over GST control)	–	–	1.08 fold enrichment (6-mer frequency, TF over GST control)	1.01 fold enrichment (6-mer frequency, TF over GST control)	1.07 fold enrichment (6-mer frequency, TF over GST control)	1.11 fold enrichment (6-mer frequency, TF over GST control)	1 fold enrichment (6-mer frequency, TF over GST control)	1.12 fold enrichment (6-mer frequency, TF over GST control)	1.04 fold enrichment (6-mer frequency, TF over GST control)	1.14 fold enrichment (6-mer frequency, TF over GST control)	1.05 fold enrichment (6-mer frequency, TF over GST control)	1.07 fold enrichment (6-mer frequency, TF over GST control)	1.03 fold enrichment (6-mer frequency, TF over GST control)	1.1 fold enrichment (6-mer frequency, TF over GST control)	1 fold enrichment (6-mer frequency, TF over GST control)	1.01 fold enrichment (6-mer frequency, TF over GST control)	1.08 fold enrichment (6-mer frequency, TF over GST control)
